This is a sample that favours compounds with a hit; in the whole collection about 1% have one here.
NPR2 activator: GC-B (human) receptor activation; HEK293-GC-B cells, CNP EC30, cGMP TR-FRET; 0% at EC30 CNP, 100% saturating CNP; actives 0.11% (n = 370,000); activation, % at 10 µM; P20594;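 active = activation at 10 µM reaching about 35% in either raw or pattern-adjusted values, limit read from the data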
A1 inh: inhibitors of the anti-apoptotic protein A1, read as caspase activation. AID 2462. caspase activation, % (test concentration not listed). MEF A1-2A-BIM cells, Caspase-Glo 3/7 luminescence, 3 h; percent of clofoctol response, vehicle zero. actives 0.066% (n = 330,000);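 active = over half of replicate activation scores above 10%, or exactly half above 10 with the replicate mean above 10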
HSV replic up: increases HSV replication in cells | HSV replication augmentation in cells, fold increase | maximum fold increase | actives 0.005% (n = 220,000); in the data active = maximum fold increase above about 1.5; tested in PC3 cells
GC-A act: GC-A (human) enzyme activation. HEK293 GC-A cells, cGMP TR-FRET, EC30 ANP; 0% at EC30 ANP, 100% saturating ANP. activation, % at 10 µM. actives 0.14% (n = 370,000). AID 1671463; in the data active = activation above about 40%
Target sequence (P16066 whole entry, looked up): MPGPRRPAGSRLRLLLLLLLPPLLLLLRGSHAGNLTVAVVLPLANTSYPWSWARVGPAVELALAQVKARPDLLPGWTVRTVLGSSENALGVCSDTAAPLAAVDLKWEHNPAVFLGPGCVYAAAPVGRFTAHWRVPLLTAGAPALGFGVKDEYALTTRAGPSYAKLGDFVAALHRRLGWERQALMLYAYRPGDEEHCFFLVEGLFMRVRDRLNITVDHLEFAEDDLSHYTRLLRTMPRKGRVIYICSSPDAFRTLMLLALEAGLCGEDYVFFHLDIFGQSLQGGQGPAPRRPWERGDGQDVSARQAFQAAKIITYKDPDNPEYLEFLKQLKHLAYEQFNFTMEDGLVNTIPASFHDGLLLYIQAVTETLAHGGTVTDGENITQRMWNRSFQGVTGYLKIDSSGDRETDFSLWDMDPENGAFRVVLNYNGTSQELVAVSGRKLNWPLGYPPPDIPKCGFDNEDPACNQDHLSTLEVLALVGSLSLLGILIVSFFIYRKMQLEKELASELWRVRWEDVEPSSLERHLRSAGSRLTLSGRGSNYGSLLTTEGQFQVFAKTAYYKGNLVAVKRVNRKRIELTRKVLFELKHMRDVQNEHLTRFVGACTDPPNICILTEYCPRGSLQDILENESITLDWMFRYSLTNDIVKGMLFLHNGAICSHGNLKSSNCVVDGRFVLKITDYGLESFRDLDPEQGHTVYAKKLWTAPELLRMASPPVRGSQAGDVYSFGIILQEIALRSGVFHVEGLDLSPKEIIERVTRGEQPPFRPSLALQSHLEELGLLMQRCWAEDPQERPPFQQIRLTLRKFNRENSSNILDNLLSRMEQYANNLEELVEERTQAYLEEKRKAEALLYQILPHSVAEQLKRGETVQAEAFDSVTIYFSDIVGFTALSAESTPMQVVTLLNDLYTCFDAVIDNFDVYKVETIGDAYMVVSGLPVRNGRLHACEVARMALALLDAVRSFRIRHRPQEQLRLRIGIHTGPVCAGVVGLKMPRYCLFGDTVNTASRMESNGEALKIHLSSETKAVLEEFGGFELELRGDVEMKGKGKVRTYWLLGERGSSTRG
TAG inh: triacylglycerol accumulation inhibition; H9c2 cells, Nile Red lipid (TAG) fluorescence; cells loaded with 200 µM oleic acid; inhibition, % at 12.5 µM; actives 0.66% (n = 230,000);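 active = pattern-corrected inhibition of lipid staining of at least 50% with the nuclear-stain viability signal not falling by more than 50%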;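 note: 0% = DMSO wells and 100% = triacsin C control wells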
Efflux pump mplx: antifungal efflux pump inhibition, Nile Red retention; S. cerevisiae Candida pump triplex; inhibition, % at 10 µM; actives 0.44% (n = 330,000);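 active = plate passing quality check with inhibition over a set limit, or well fluorescence over plate mean plus 4 SD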;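 note: Nile Red retained in pooled yeast measured as flow cytometry median fluorescence; 0% = buffer negative control and 100% = Enniatin B positive control; higher means more Nile Red kept so more efflux inhibition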
Cmpd fluor yeast: compound fluorescence in yeast efflux pump counter-screen. fluorescence ratio to DMSO, % at 10 µM. shares compounds with Efflux pump mplx. S. cerevisiae AD/pABC3, flow cytometry. actives 4% (n = 1,700);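 active = fluorescence ratio to DMSO above its plate's cutoff, the plate mean ratio plus 5 SD, cut at about 210% in these data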;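 note: unstained yeast with no Nile Red so the signal is compound autofluorescence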
CaMdr1 efflux inh: blocks the Candida albicans Mdr1 efflux pump in yeast; AID 588518; shares compounds with Efflux pump mplx; actives 1% (n = 1,700); inhibition, % at 10 µM; S. cerevisiae AD/CaMDR1, Nile Red efflux, flow cytometry; in the data active = inhibition above about 26%;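 note: 0% = DMSO vehicle and 100% = reference inhibitor; higher means more Nile Red retained so more efflux inhibition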
CaCdr2 efflux inh: Candida Cdr2 efflux pump inhibition; actives 4% (n = 1,700); AID 588520; Nile Red retention ratio vs DMSO, % at 10 µM; shares compounds with Efflux pump mplx; S. cerevisiae AD/CaCDR2, Nile Red retention, flow cytometry; in the data active = Nile Red retention ratio vs DMSO above about 190%;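 note: higher ratio means more blocking of Cdr2 efflux of the dye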
Cdr1 pump inh: inhibitors of Candida albicans Cdr1 efflux pump; shares compounds with Efflux pump mplx; S. cerevisiae AD/CaCDR1, Nile Red efflux, flow cytometry; inhibition, % at 10 µM; actives 1% (n = 1,700);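 active = inhibition above the screen-wide mean plus twice its standard deviation, cut at about 32% in these data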
Numbers without * were called inactive; i = inactive; · = no result given; + = active, no number.

SMILES	NPR2 activator	A1 inh	HSV replic up	GC-A act	TAG inh	Efflux pump mplx	Cmpd fluor yeast	CaMdr1 efflux inh	CaCdr2 efflux inh	Cdr1 pump inh
CN1C/C(=C\c2ccc(N3CCOCC3)cc2)C(=O)/C(=C/c2ccc(N3CCOCC3)cc2)C1	1	0	i	6	·	0.8*	99	0	114	0
Cc1ccc(C(=O)NCC(=O)OCc2csc(-c3ccccc3)n2)cc1	-3	-1	i	1	·	6.8*	109	0	110	0
COc1cc(NC(=O)C2CCCCN2)ccc1OCC(C)C (centres undefined)	-3	0	i	0	·	0.5*	98	0	100	0
COc1ccc(S(=O)(=O)N2CCCCCC2)c2ccccc12	-5	·	·	-2	·	·	·	·	·	·
CCC(=O)NC(c1ccco1)c1cc(Cl)c2cccnc2c1O (centres undefined)	-1	0	i	-6	-3	3.0*	92	0	109	0
Cc1cc(NS(=O)(=O)c2ccc(NC(=O)CSc3nnc(-c4ccccn4)n3-c3ccccc3)cc2)nc(C)n1	2	·	·	2	·	·	·	·	·	·
Cc1oc2c(c1C(=O)NCc1cccnc1)C(=O)c1ccccc1C2=O	·	-2	·	·	·	0	·	·	·	·
COc1cc(CNCCc2ccc(S(N)(=O)=O)cc2)ccc1OCc1ccc(Cl)cc1	-10	1	i	-6	·	0	·	·	·	·
COc1cccc(Cn2cc(COC(=O)NCCc3c[nH]c4ccccc34)nn2)c1	3	·	·	-2	·	·	·	·	·	·
COc1ccc(C(C(=O)NC(C)(C)C)N(C(=O)CCC(=O)Nc2cc(C)on2)c2cccc(F)c2)cc1 (centres undefined)	-12	0	·	-42	·	0	88	0	102	0
O=C(CN1CCN(Cc2ccccc2Cl)CC1)N=Nc1c(O)[nH]c2ccccc12	2	0	i	6	·	13*	107	0	99	0
O=C(O)/C=C/c1cn(-c2ccccc2)nc1-c1ccc(-c2ccc([N+](=O)[O-])cc2)o1	1	-1	i	7	2	0.9*	129	0	121	0
CCC(C)CNC(=O)CSc1nnc(-c2cccnc2)n1C1CCCCC1 (centres undefined)	2	·	·	-1	·	·	·	·	·	·
CC(C)OC(=O)c1ccc(COC(=O)c2cccc(-c3nnc(-c4ccccc4)o3)c2)cc1	0	1	i	-1	·	7.6*	112	0	101	0
O=C(c1ccccc1)C1Oc2ccccc2C2CC(c3cccs3)=NN12 (centres undefined)	-3	0	i	-12	-29	1.5*	120	0	117	0
COc1ccc(CCNC(=O)C2CCN(S(=O)(=O)N3CCC4(CC3)OCCO4)CC2)cc1OC	0	0	i	2	·	1.3*	103	0	105	0
CN(CCc1ccccn1)C(=O)c1ccc(OC(F)(F)F)cc1	0	0	i	0	-9	0.8*	98	0	107	0
CC1Cc2cc(S(=O)(=O)NCc3ccccc3)ccc2N1C(=O)C1CCC1 (centres undefined)	3	0	·	-1	·	0	100	0	105	0
Cc1cc(C)n2c(Br)c(CSc3nc4ccccc4s3)nc2n1	-6	0	i	2	·	8.0*	117	0	116	0
COc1ccc(CCCc2nnc(SCC(=O)Nc3cc(C)c(C)cc3Br)o2)cc1	-4	-1	i	-3	·	0.8*	103	-1	108	0
O=C(Nc1nc(-c2ccc(S(=O)(=O)N3CCCC3)cc2)cs1)c1cccs1	4	0	i	7	5	0	·	·	·	·
COc1ccc2c(/C=C/c3cc[n+](C)cc3)c[nH]c2c1	-25	1	·	-26	·	9.1*	+	23	256*	13
COc1cc2c(cc1O)CCN(C(=O)c1ccco1)C2C (centres undefined)	1	0	i	2	4	1.2*	97	0	110	0
COc1ccc(CNCC#Cc2ccccc2)cc1	1	·	·	1	·	·	·	·	·	·
CCN(CC)c1ccc(/C=c2\sc3nnc(-c4ccccc4Cl)n3c2=O)cc1	0	-1	i	11	-2	0.7*	271*	1	175	1
SMILES	NPR2 activator	A1 inh	HSV replic up	GC-A act	TAG inh	Efflux pump mplx	Cmpd fluor yeast	CaMdr1 efflux inh	CaCdr2 efflux inh	Cdr1 pump inh
O=C1/C(=C\c2ccco2)CCC/C1=C\c1ccco1	0	0	i	-3	·	60*	98	0	105	0
CCCCOCCCNC(=O)C[C@@H]1C(=O)N(CCc2ccc(Cl)cc2)C2=CCCCC[C@]21C(=O)OC	4	·	·	0	·	·	·	·	·	·
CCCC/C=C1/[C@@H](C(C)C)N(Cc2ccc3c(c2)OCO3)C2=N[C@H](c3ccccc3)CC(=O)N21	-5	·	·	-1	·	·	·	·	·	·
COc1ccc(CNC(=O)C(=O)NCC2OCCN2S(=O)(=O)c2ccc(OC)c(OC)c2)cc1 (centres undefined)	0	1	·	2	22	0	101	0	94	0
COc1ccc(NC(=O)Nc2nc(C(N)Cc3ccc(C(F)(F)F)cc3)cs2)cc1 (centres undefined)	2	·	·	2	103	·	·	·	·	·
CCN(CC)c1ccc(/C=c2/sc3nnc(-c4ccccc4C)n3c2=O)cc1	6	0	i	6	·	0.6*	215*	1	175	0
O=C(Nc1cccc([N+](=O)[O-])c1)NC1CCCCN(Cc2ccc(Cl)cc2)C1=O (centres undefined)	-6	·	·	2	·	·	·	·	·	·
CCc1ccc(-c2cc(C(=O)Nc3ccc(S(=O)(=O)NC(C)=O)cc3)c3ccccc3n2)cc1	-1	1	i	4	4	0	104	0	97	0
O=S1(=O)c2ccc(N3CCCC3)cc2Oc2ccccc2CN1Cc1cn(Cc2cccc(F)c2)nn1	4	·	·	1	·	·	·	·	·	·
COc1cc2c(cc1OC)C(c1ccsc1)CC(=O)N2 (centres undefined)	-6	3	i	-4	-7	0	·	·	·	·
